# According to PubChem BioAssay:
# Results filed as inconclusive are left out. Active and inactive are the calls of the source.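 How the source made its calls, unless noted: active means inhibition above 54%, about 3 SD of non-fluorescent compounds; inactive means the rest.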
# What was measured:
# [1] = rapamycin-like changes in RPL19A-GFP expression – cell-based, S. cerevisiae, multiplex flow cytometry, primary screen (AID 1862; in the data active means percent of DMSO control GFP below about 86%;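 further: lower values mimic rapamycin by blocking the RPL19A rise seen in DMSO cells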); details: S. cerevisiae RPL19A-GFP strain, flow cytometry fluorescence, 3 h; at 10 µM; stronger effect = lower value
# [2] = TOR pathway GLN3 branch reporter MEP2-GFP changes – S. cerevisiae, multiplex flow cytometry, primary screen (AID 1867;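 active means GFP response, as percent of the DMSO control, above the screen-wide mean plus 3 SD, about 139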;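 further: median GFP channel fluorescence of barcode-gated MEP2-GFP cells measured by flow cytometry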); details: S. cerevisiae MEP2-GFP strain, 3 h, at 10 µM, stronger effect = higher value, 100% means same as DMSO wells
# [3] = TOR pathway RTG branch CIT2 reporter changes – S. cerevisiae, GFP fusion, multiplex flow cytometry, primary screen (AID 1870;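 active means percent response above a set limit, the screen-wide mean plus 3 SD, cut at about 130% in these data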;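 further: barcoded CIT2-GFP strain pooled with four other GFP strains with rapamycin as positive control; median GFP fluorescence per well over plate mean of DMSO wells so 100% = DMSO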); details: S. cerevisiae CIT2-GFP expression, 3 h, at 10 µM, stronger effect = higher value
# [4] = TOR pathway LAP4-GFP level changes – S. cerevisiae, multiplex flow cytometry, primary screen (AID 1873;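 active means GFP signal, as percent of the solvent control, above the screen mean plus 3 SD, about 149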); details: S. cerevisiae LAP4-GFP expression, 3 h, at 10 µM, stronger effect = higher value
# [5] = yeast AGP1-GFP level changes, GLN3 branch – cell-based, multiplex flow cytometry, S. cerevisiae, primary screen (AID 1887;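 active means GFP signal above the screen-wide mean plus 3 SD, that is over about 124.5% of the solvent control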;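 further: AGP1-GFP fusion strain of S. cerevisiae within a five-strain barcoded multiplex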); details: 3 h, at 10 µM, stronger effect = higher value
# [6] = reduced mouse 2C T cell binding to pMHC/ICAM-1 vesicles – MLPCN validation set, flow cytometry, LFA-1/ICAM-1 modulator project, pilot screen (AID 2523;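 active means response below a set limit, under 55% cells CD8-positive and vesicle-bound, and CD8 cells' 90th-percentile brightness under 279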;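 on vesicle binding response: mean PE anti-B7-1 fluorescence of CD8+ cells relative to row control; 100% = QL9-loaded vesicles with DMSO vehicle in the same plate row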); details: 2C mouse CD8+ T cells, at 7 µM, stronger effect = lower value; double positive events: measured here: CD8+/vesicle+ event percentage
# [7] = biological target: Integrin beta-1 (Homo sapiens) + Integrin alpha-4 (Homo sapiens) (UniProt P13612+P05556); test: alpha4beta1 integrin LIBS antibody binding reduction – U937 cells, HUTS-21 mAb, flow cytometry, validation set, VLA-4 allosteric modulator project, pilot screen (AID 2674;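 active means inhibition above 50%, about 3 SD of the validation set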;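 further: antibody binding induced by the VLA-4 ligand LDV present at three times its Kd; 0% = LDV ligand with antibody and no compound and 100% = antibody without LDV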); details: HUTS-21 LIBS mAb binding, at 6.7 µM, stronger effect = higher value, binding induced by LDV ligand
# Sequence of Integrin beta-1 (Homo sapiens) + Integrin alpha-4 (Homo sapiens) (P05556 whole entry, looked up): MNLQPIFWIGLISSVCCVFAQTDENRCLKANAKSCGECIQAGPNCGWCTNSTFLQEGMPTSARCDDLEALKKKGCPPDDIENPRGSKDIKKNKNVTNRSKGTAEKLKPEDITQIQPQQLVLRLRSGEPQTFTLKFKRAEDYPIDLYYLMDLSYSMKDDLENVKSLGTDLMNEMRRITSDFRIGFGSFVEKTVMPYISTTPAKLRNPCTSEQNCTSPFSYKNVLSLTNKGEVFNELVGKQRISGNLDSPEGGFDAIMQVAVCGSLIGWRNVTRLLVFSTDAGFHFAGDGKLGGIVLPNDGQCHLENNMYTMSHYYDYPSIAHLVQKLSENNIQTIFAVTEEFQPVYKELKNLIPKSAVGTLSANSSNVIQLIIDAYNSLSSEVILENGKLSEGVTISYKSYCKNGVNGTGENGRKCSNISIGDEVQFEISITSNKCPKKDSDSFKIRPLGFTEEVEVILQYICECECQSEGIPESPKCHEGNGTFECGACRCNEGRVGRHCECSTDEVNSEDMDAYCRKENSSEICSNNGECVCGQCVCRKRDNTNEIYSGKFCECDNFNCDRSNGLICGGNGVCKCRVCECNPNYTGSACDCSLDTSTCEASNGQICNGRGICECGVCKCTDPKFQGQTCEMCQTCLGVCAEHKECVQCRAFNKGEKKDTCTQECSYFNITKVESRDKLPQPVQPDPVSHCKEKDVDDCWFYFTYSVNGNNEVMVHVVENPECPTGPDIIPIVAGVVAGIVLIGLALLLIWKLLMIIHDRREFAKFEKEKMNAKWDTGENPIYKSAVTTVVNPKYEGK
# Sequence of Integrin beta-1 (Homo sapiens) + Integrin alpha-4 (Homo sapiens) (P13612 whole entry, looked up): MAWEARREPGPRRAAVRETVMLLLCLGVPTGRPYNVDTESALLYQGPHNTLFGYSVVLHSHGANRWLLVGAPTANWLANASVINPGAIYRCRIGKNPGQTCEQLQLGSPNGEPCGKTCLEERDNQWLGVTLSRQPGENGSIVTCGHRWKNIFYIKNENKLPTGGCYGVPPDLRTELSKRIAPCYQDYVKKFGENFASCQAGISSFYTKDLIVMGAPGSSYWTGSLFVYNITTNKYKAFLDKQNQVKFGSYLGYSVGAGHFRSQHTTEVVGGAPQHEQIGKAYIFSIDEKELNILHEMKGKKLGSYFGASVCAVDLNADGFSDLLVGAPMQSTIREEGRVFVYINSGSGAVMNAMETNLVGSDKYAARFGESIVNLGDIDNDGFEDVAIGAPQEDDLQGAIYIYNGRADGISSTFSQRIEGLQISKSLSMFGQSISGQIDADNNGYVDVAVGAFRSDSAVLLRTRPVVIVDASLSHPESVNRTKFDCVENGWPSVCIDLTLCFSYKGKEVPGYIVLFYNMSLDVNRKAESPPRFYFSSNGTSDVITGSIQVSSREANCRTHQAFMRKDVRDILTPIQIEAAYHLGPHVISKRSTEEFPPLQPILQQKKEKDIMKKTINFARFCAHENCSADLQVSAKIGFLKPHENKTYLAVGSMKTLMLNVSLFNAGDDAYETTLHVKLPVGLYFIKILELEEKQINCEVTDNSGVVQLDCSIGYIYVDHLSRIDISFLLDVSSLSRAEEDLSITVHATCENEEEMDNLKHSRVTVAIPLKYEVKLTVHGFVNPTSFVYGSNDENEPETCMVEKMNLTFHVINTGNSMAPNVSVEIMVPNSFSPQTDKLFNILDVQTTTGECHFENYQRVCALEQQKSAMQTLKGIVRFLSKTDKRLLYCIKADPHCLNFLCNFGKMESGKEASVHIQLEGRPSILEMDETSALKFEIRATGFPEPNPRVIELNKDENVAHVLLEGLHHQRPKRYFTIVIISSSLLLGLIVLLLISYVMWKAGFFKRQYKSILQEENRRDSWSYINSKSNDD
# [8] = calorie-restriction mimetic ROS inhibitors, yeast – validation compound set, pilot screen (AID 2706;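 active means superoxide response below 65% of plate, a cut near 3 SD across the whole screen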;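 further: yeast exposed to compound for one week at 30 degrees C before staining; 100% = mean of all compound wells on the same plate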); details: S. cerevisiae aging, superoxide DHE fluorescence; at 10 µM; stronger effect = lower value
# [9] = biological target: Beta-adrenergic receptor kinase 1 (Homo sapiens) (UniProt P25098); test: GRK2 binders displacing RNA aptamer, biochemical, validation, human GRK2, bead flow cytometry (AID 488806;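 active means aptamer binding inhibition above 30%, about 3 SD of noise from non-fluorescent compounds; inactive means inhibition at or below 30%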); details: bead-bound GRK2, FAM-aptamer displacement, at 10 µM, stronger effect = higher value
# Sequence of Beta-adrenergic receptor kinase 1 (Homo sapiens) (P25098 whole entry, looked up): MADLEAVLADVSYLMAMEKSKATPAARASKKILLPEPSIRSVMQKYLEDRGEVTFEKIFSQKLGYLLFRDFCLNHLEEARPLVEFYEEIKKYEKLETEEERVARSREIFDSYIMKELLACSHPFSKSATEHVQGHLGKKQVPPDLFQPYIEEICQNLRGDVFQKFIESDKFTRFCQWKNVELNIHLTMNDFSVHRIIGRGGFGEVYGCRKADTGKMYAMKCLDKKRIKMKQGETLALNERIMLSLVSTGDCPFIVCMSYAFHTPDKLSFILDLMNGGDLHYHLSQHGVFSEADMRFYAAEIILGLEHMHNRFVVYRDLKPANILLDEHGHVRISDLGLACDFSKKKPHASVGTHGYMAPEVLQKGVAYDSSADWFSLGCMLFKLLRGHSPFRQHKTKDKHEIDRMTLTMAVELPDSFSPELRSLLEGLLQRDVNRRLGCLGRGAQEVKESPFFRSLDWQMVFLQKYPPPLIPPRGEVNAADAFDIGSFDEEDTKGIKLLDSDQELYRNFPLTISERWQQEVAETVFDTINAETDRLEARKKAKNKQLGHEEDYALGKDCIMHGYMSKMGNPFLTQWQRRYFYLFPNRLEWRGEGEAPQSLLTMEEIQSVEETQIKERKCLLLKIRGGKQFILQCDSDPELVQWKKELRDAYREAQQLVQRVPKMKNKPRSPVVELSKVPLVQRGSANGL
# [10] = biological target: Beta-2 adrenergic receptor (Homo sapiens) (UniProt P07550); test: agonist-induced loss of surface beta2AR – cell-based, FAP fluorogen, flow cytometry, validation set, pilot screen (AID 504459;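 active means percent response above 42, roughly 3 SD of non-fluorescent test compounds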;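 further: agonist-driven loss of surface beta2AR via internalization measured by FAP dye flow cytometry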); details: Am2.2-beta2AR cells, at 10 µM, stronger effect = higher value
# Sequence of Beta-2 adrenergic receptor (Homo sapiens) (P07550 whole entry, looked up, the tested form may be a part): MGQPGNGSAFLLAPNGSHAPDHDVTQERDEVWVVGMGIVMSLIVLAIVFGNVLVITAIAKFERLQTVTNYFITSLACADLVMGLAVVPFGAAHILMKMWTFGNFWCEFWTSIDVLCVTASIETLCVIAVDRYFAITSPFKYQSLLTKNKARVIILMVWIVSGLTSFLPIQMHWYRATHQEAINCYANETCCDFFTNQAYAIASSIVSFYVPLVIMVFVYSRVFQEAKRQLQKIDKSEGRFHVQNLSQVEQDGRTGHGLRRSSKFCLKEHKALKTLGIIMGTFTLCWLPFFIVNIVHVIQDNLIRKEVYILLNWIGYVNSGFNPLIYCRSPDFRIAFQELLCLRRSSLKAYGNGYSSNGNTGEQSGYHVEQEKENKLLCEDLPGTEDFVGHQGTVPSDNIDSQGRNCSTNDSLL
# [11] = biological target: AP-2 complex subunit beta (Homo sapiens) (UniProt P63010); test: beta-arrestin/AP2 interaction blockers – biochemical, validation set, GST-AP2 beads, flow cytometry, pilot screen (AID 504541); details: FITC arrestin peptide, at 10 µM, stronger effect = higher value, AP2 beta2 appendage fragment, R879A mutant;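 further: AP2 carries R879A mutation and is captured from E. coli lysate; bead-bound FITC arrestin peptide fluorescence measuring arrestin peptide binding to AP2; 0% = DMSO wells and 100% = excess unlabeled arrestin peptide control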
# Sequence of AP-2 complex subunit beta (Homo sapiens) (P63010 whole entry, looked up, the tested form may be a part, one chain of several): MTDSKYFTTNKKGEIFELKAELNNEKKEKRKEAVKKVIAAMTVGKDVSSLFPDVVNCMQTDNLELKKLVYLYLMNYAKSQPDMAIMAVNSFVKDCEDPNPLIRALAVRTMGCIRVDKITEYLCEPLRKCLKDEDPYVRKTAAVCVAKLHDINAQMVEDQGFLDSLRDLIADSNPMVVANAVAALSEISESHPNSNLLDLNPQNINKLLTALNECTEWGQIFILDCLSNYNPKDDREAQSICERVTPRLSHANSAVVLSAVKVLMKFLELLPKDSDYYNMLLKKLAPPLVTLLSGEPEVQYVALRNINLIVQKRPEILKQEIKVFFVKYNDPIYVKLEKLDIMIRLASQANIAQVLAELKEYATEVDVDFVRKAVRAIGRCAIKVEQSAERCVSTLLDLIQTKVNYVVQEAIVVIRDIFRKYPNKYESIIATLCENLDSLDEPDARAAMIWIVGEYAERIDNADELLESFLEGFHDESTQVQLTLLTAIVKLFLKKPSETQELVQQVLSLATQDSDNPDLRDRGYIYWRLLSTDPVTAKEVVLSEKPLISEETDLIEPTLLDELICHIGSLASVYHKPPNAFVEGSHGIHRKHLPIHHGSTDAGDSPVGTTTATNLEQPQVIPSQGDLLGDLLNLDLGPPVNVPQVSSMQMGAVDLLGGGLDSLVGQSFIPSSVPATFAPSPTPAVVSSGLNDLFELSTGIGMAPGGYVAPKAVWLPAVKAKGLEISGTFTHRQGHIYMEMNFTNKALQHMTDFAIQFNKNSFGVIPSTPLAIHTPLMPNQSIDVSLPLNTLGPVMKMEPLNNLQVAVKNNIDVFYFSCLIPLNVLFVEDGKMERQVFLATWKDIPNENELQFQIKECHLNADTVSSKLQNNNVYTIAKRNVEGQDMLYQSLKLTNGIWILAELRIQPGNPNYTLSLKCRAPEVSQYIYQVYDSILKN
# [12] = cytosolic pH regulators acting via V-ATPase – S. cerevisiae, pHLuorin, HTS validation (AID 504600; in the data active means response above about 15%;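 further: plate controls were DMSO for no effect and reference compound for full effect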); details: V-ATPase proton transport, at 10 µM, stronger effect = higher value
# [13] = test system: anti-desmoglein-3 scFv antibody binding to human DSG3; test: blockers of pathogenic pemphigus antibody–desmoglein-3 binding – biochemical, validation compound set, bead-based, flow cytometry, pilot screen (AID 588368;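 active means binding below the plate cutoff, the plate median minus 3 SD, with a reading above zero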;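 further: signal is the median channel fluorescence of bead-bound GFP antibody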); details: Protein G beads, DSG3-Fc, scFv-GFP binding, at 10 µM, stronger effect = lower value
# [14] = Nile Red efflux blockade in pump-expressing yeast – validation compound set, multiplex, phenotypic, pilot screen (AID 588506;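 active means efflux inhibition above 0.42, the validation set average plus 4 SD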;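 further: Nile Red retained in cells so higher fluorescence means more efflux inhibition; 0 = negative control wells and 1 = enniatin B 25 µM full block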); details: S. cerevisiae pump-expressing triplex, Nile Red efflux flow cytometry; at 10 µM; stronger effect = higher value; the pumps come from Candida albicans
# [15] = biological target: ATP-binding cassette sub-family B member 6 (Homo sapiens) (UniProt Q9NP58); test: blockers of ABCB6-driven porphyrin uptake – K562-ABCB6 cells, flow cytometry, validation set, pilot screen (AID 588550;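 active means inhibition above the screen-wide mean plus 3 SD, about 51%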;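 further: 0% = DMSO wells and 100% = benzethonium chloride 70 µM positive control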); details: K562-ABCB6 porphyrin accumulation, 1 h, at 10 µM, stronger effect = higher value
# Sequence of ATP-binding cassette sub-family B member 6 (Homo sapiens) (Q9NP58 whole entry, looked up): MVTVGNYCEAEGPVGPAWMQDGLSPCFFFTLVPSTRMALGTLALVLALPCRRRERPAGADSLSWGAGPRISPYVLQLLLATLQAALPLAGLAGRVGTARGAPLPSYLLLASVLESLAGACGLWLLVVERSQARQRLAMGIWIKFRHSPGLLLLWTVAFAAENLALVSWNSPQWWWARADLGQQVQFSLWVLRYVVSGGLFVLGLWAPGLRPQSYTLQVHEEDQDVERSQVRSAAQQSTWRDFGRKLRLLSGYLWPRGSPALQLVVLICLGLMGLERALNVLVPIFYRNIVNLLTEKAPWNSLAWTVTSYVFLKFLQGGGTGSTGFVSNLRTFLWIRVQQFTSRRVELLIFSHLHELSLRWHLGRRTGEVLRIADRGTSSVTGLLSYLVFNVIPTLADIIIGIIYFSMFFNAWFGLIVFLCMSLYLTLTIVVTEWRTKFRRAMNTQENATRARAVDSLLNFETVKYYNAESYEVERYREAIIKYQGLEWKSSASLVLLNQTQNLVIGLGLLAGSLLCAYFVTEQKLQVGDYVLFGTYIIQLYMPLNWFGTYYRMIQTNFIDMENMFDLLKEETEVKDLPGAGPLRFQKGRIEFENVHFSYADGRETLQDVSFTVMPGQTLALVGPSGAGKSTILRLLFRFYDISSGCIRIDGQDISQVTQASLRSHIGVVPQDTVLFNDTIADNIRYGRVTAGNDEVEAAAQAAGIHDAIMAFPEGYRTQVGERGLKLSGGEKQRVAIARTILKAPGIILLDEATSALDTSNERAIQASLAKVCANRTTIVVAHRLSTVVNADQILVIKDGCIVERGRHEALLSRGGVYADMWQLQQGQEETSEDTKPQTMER
# [16] = AML differentiation inducers, ER-HoxA9 marrow cells – cell-based, GFP/MAC1 double positive, flow cytometry, validation set, primary screen (AID 588685;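 active means differentiation response of at least 50%, scaled between solvent and reference control, from cells with both markers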;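 further: compound exposure lasts four days before antibody staining and flow analysis; 0% = DMSO wells and 100% = 5 µM fulvestrant positive control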); details: stronger effect = higher value, normalized: vehicle 0, fulvestrant 100
Compound,percent of DMSO control GFP [1],GFP response vs DMSO [2],percent response of DMSO control [3],GFP response vs DMSO [4],"GFP response, % of DMSO [5]",double positive events [6],vesicle binding response [6],inhibition [7],superoxide response (% of plate) [8],aptamer binding inhibition [9],response [10],inhibition [11],response [12],binding (% of control) [13],efflux inhibition (fraction of control) [14],inhibition [15],differentiation response [16]
COc1cc(C(=O)N/C(=C\c2cn(C)c3ccccc23)C(=O)NCCCO)cc(OC)c1OC,102% (inactive),94.1% (inactive),107% (inactive),75.2% (inactive),88% (inactive),56.3%,215% (inactive),11.9% (inactive),99.7% (inactive),2% (inactive),5% (inactive),-0.03% (inactive),11.1% (inactive),100% (inactive),0.3 (inactive),7% (inactive),-15.2% (inactive)
COc1cc(NS(=O)(=O)c2ccc(N)cc2)nc(OC)n1,98.8% (inactive),102% (inactive),105% (inactive),96.5% (inactive),98.2% (inactive),60.1%,102% (inactive),-1.74% (inactive),113% (inactive),3% (inactive),1.82% (inactive),18.1% (inactive),0.53% (inactive),96.4% (inactive),0.01 (inactive),-1% (inactive),14.9% (inactive)
Cn1cc(CN2CCN(CCO)CC2)c(-c2ccc(Oc3ccccc3)cc2)n1,102% (inactive),102% (inactive),96.7% (inactive),114% (inactive),100% (inactive),61%,244% (inactive),13.2% (inactive),82.1% (inactive),0% (inactive),11.3% (inactive),-1.86% (inactive),3.7% (inactive),99.7% (inactive),-0.28 (inactive),6% (inactive),15.2% (inactive)
O=C(NCCc1c[nH]c2ccccc12)OCCSS(=O)(=O)O,101% (inactive),101% (inactive),108% (inactive),102% (inactive),100% (inactive),66.8%,1060% (inactive),-6.68% (inactive),106% (inactive),3% (inactive),-2.85% (inactive),-1.88% (inactive),3.36% (inactive),99.7% (inactive),-0.07 (inactive),7% (inactive),2.2% (inactive)
CC1(C)CC(=O)C(C2=NC(C)(C)Cc3ccccc32)=C(O)C1,103% (inactive),100% (inactive),108% (inactive),92.7% (inactive),101% (inactive),59.3%,48.2% (inactive),-2.53% (inactive),103% (inactive),4% (inactive),-9.99% (inactive),17.9% (inactive),1.49% (inactive),91.7% (inactive),0.14 (inactive),13% (inactive),-4.64% (inactive)
CCN(CC)CCCNC(=O)C1c2ccccc2Oc2ccccc21,100% (inactive),95.1% (inactive),95.4% (inactive),89.4% (inactive),97.2% (inactive),64.1%,1360% (inactive),13% (inactive),101% (inactive),2% (inactive),2.25% (inactive),17% (inactive),-0.98% (inactive),101% (inactive),0.49 (active),-2% (inactive),26.6% (inactive)
COc1cccc2cc(-c3ccccc3)c(=O)oc12,105% (inactive),106% (inactive),101% (inactive),140% (inactive),106% (inactive),61.4%,134% (inactive),-1.97% (inactive),88.6% (inactive),3% (inactive),-27.6% (inactive),10.1% (inactive),34.3% (active),102% (inactive),0.29 (inactive),2% (inactive),-1.05% (inactive)
CC(=O)N1CCN(c2ccc(NC(=O)/C=C/c3ccccc3)cc2)CC1,103% (inactive),98.7% (inactive),105% (inactive),100% (inactive),108% (inactive),63.1%,168% (inactive),2.93% (inactive),76% (inactive),-3% (inactive),3.43% (inactive),-6.59% (inactive),3.19% (inactive),107% (inactive),0.39 (inactive),-1% (inactive),-11.9% (inactive)
CCOc1ccc(N2C(=O)CC(NCCNc3ccc([N+](=O)[O-])cn3)C2=O)cc1 (stereo not given),103% (inactive),95.6% (inactive),106% (inactive),98% (inactive),93% (inactive),53.2%,145% (inactive),15% (inactive),94.4% (inactive),0% (inactive),1.65% (inactive),-8.05% (inactive),4.15% (inactive),98.8% (inactive),0.06 (inactive),8% (inactive),-4.57% (inactive)
COc1ccc(CCN=CC2=C(O)CC(C)(C)CC2=O)cc1,109% (inactive),106% (inactive),106% (inactive),91.4% (inactive),102% (inactive),62.4%,6690% (inactive),-2.53% (inactive),91.4% (inactive),-2% (inactive),-5.19% (inactive),-11.8% (inactive),2.74% (inactive),101% (inactive),0.02 (inactive),3% (inactive),1.22% (inactive)
